Read-out in assay [1]: CFLAR gene, CFLAR (gene 8837)
Description: LTEA_HepaRG_CFLAR: Life Technologies and Expression Analysis (LTEA) Assay for CFLAR gene using HepaRG (AID 2283455). The conditions noted are these: mRNA level, 48 h; actives raise or lower the signal. The method, boiled down:
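HepaRG cells were plated for 48 h, switched to serum-free induction medium, then exposed in duplicate for 48 h to 8 concentrations (top 100 uM, half-log steps, 0.5% DMSO). CFLAR mRNA was measured by qRT-PCR, normalized to ACTB, GAPDH and POLR2A.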

Read-out in assay [2]: Forkhead box O1 (FOXO1), FOXO1 (gene 2308)
Description: LTEA_HepaRG_FOXO1: Life Technologies and Expression Analysis (LTEA) Assay for Forkhead box O1 (FOXO1) using HepaRG (AID 2283456). To be noted: mRNA level, 48 h; actives raise or lower the signal. An outline of the steps:
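Differentiated human HepaRG cells in serum-free induction medium were exposed in duplicate for 48 h to eight half-log concentrations (top 100 uM, 0.5% DMSO). FOXO1 mRNA was measured by TaqMan qRT-PCR, normalised to ACTB, GAPDH and POLR2A, and fitted bidirectionally against DMSO.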

Read-out in assay [3]: growth arrest and DNA damage 45 (GADD45A), GADD45A (gene 1647)
In words: LTEA_HepaRG_GADD45A: Life Technologies and Expression Analysis (LTEA) Assay for growth arrest and DNA damage 45 (GADD45A) using HepaRG (AID 2283458). To be noted: mRNA level, 48 h; actives raise or lower the signal. An outline of the steps: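 Differentiated HepaRG cells exposed 48 h in serum-free induction medium to 8 concentrations, top 100 uM in half-log steps, 0.5% DMSO. GADD45A mRNA quantified by qRT-PCR, normalized to ACTB, GAPDH and POLR2A; bidirectional fit versus DMSO.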

Read-out in assay [4]: ABC Transporter (ABCB1), ABCB1 (gene 5243)
Description: LTEA_HepaRG_ABCB1: Life Technologies and Expression Analysis (LTEA) Assay for ABC Transporter (ABCB1) using HepaRG (AID 2283460). To be noted: mRNA level, 48 h; actives raise or lower the signal. An outline of the steps:
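Differentiated human HepaRG cells, plated 48 h then switched to serum-free induction medium, were exposed in duplicate to eight half-log concentrations up to 100 uM in 0.5% DMSO for 48 h. ABCB1 mRNA was measured by TaqMan qRT-PCR, normalized to ACTB/GAPDH/POLR2A.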

Read-out in assay [5]: growth arrest and DNA damage 45 (GADD45B), GADD45B (gene 4616)
In words: LTEA_HepaRG_GADD45B: Life Technologies and Expression Analysis (LTEA) Assay for growth arrest and DNA damage 45 (GADD45B) using HepaRG (AID 2283461). The conditions noted are these: mRNA level, 48 h; actives raise or lower the signal. The method, boiled down:
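Human HepaRG monolayers receive chemicals for 48 h at eight half-log concentrations, highest 100 uM, in 0.5% DMSO. Expression is measured by TaqMan qRT-PCR and normalized to ACTB, GAPDH and POLR2A.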

Read-out in assay [6]: ABC Transporter (ABCC3), ABCC3 (gene 8714)
In words: LTEA_HepaRG_ABCC3: Life Technologies and Expression Analysis (LTEA) Assay for ABC Transporter (ABCC3) using HepaRG (AID 2283462). The conditions noted are these: mRNA level, 48 h; actives raise or lower the signal. The method, boiled down:
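Transcriptional change of ABCC3 in HepaRG after 48 h treatment, determined by qRT-PCR normalized to endogenous controls. Concentrations spanned eight half-log steps to 100 uM in 0.5% DMSO.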

Read-out in assay [7]: ABC Transporter (ABCB11), ABCB11 (gene 8647)
Description: LTEA_HepaRG_ABCB11: Life Technologies and Expression Analysis (LTEA) Assay for ABC Transporter (ABCB11) using HepaRG (AID 2283463). The conditions noted are these: mRNA level, 48 h; actives raise or lower the signal. The method, boiled down:
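Differentiated human HepaRG cells were exposed for 48 h in serum-free induction medium to eight half-log concentrations up to 100 uM in 0.5% DMSO. ABCB11 mRNA was quantified by qRT-PCR, normalized to ACTB, GAPDH and POLR2A, and fitted bidirectionally versus DMSO.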

Read-out in assay [8]: ABC Transporter (ABCC2), ABCC2 (gene 1244)
In words: LTEA_HepaRG_ABCC2: Life Technologies and Expression Analysis (LTEA) Assay for ABC Transporter (ABCC2) using HepaRG (AID 2283464). To be noted: mRNA level, 48 h; actives raise or lower the signal. The method, boiled down: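 After plating and 48 h culture, HepaRG medium is replaced with serum-free induction medium and chemicals are added (8 concentrations, max 100 uM, 0.5% DMSO) for 48 h. Total RNA then undergoes qRT-PCR for ABCC2 with housekeeping normalization.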

Read-out in assay [9]: Broad substrate specificity ATP-binding cassette transporter ABCG2 (Homo sapiens) (UniProt Q9UNQ0)
In words: LTEA_HepaRG_ABCG2: Life Technologies and Expression Analysis (LTEA) Assay for ABC Transporter (ABCG2) using HepaRG (AID 2283465). To be noted: mRNA level, 48 h; actives raise or lower the signal. An outline of the steps:
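Differentiated HepaRG cells in serum-free induction medium were exposed for 48 h, in duplicate, to eight half-log concentrations up to 100 uM in 0.5% DMSO. ABCG2 mRNA was measured by TaqMan qRT-PCR, normalized to ACTB, GAPDH and POLR2A, and fitted bidirectionally versus DMSO.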

Read-out in assay [10]: ATP-citrate lyase (ACLY), ACLY (gene 47)
Description: LTEA_HepaRG_ACLY: Life Technologies and Expression Analysis (LTEA) Assay for ATP-citrate lyase (ACLY) using HepaRG (AID 2283466). To be noted: mRNA level, 48 h; actives raise or lower the signal. An outline of the steps:
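Differentiated human HepaRG cells in serum-free induction medium exposed 48 h, in duplicate, to eight half-log concentrations from 100 uM top in 0.5% DMSO; ACLY mRNA measured by qRT-PCR, normalized to ACTB, GAPDH, POLR2A, fitted bidirectionally versus DMSO.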

Read-out in assay [11]: Peroxisomal acyl-coenzyme A oxidase 1 (ACOX1) gene, ACOX1 (gene 51)
In words: LTEA_HepaRG_ACOX1: Life Technologies and Expression Analysis (LTEA) Assay for Peroxisomal acyl-coenzyme A oxidase 1 (ACOX1) gene using HepaRG (AID 2283467). The conditions noted are these: mRNA level, 48 h; actives raise or lower the signal. The method, boiled down: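 Differentiated human HepaRG cells were exposed in duplicate for 48 h in serum-free induction medium to eight half-log concentrations up to 100 uM in 0.5% DMSO. ACOX1 mRNA was then quantified by TaqMan qRT-PCR, normalized to ACTB, GAPDH and POLR2A.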

Read-out in assay [12]: Alkaline Phosphatase, Placental (ALPP) gene, ALPP (gene 250)
Description: LTEA_HepaRG_ALPP: Life Technologies and Expression Analysis (LTEA) Assay for Alkaline Phosphatase, Placental (ALPP) gene using HepaRG (AID 2283468). The conditions noted are these: mRNA level, 48 h; actives raise or lower the signal. An outline of the steps: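 Using human liver HepaRG cells, chemicals are tested in duplicate over 48 h at half-log concentrations topping at 100 uM; phenobarbital 1 mM serves as induction control. ALPP mRNA change by qRT-PCR, bidirectional fit against vehicle.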

Read-out in assay [13]: Bcl-2 (BAD) gene, BAD (gene 572)
In words: LTEA_HepaRG_BAD: Life Technologies and Expression Analysis (LTEA) Assay for Bcl-2 (BAD) gene using HepaRG (AID 2283469). To be noted: mRNA level, 48 h; actives raise or lower the signal. An outline of the steps: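 Differentiated human HepaRG cells in serum-free induction medium were exposed in duplicate for 48 h to eight concentrations (top 100 uM, half-log steps, 0.5% DMSO). BAD mRNA was quantified by qRT-PCR normalised to ACTB, GAPDH and POLR2A, with bidirectional fitting versus DMSO.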

Read-out in assay [14]: Bcl-2 (BAX) gene, BAX (gene 581)
In words: LTEA_HepaRG_BAX: Life Technologies and Expression Analysis (LTEA) Assay for Bcl-2 (BAX) gene using HepaRG (AID 2283470). To be noted: mRNA level, 48 h; actives raise or lower the signal. An outline of the steps: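 Differentiated HepaRG cells exposed 48 h in serum-free induction medium, eight half-log concentrations from 100 uM, in duplicate, 0.5% DMSO vehicle. BAX mRNA by TaqMan qRT-PCR, normalised to ACTB, GAPDH and POLR2A.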

Read-out in assay [15]: adenosine kinase (ADK) gene, ADK (gene 132)
Description: LTEA_HepaRG_ADK: Life Technologies and Expression Analysis (LTEA) Assay for adenosine kinase (ADK) gene using HepaRG (AID 2283471). To be noted: mRNA level, 48 h; actives raise or lower the signal. The method, boiled down: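 Following 48 h exposure of HepaRG cells in 0.5% DMSO (top concentration 100 uM, duplicate wells), ADK mRNA induction or suppression was measured by qRT-PCR, normalised to ACTB/GAPDH/POLR2A, and fitted bidirectionally relative to vehicle.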

Read-out in assay [16]: Alpha-fetoprotein (AFP) gene, AFP (gene 174)
In words: LTEA_HepaRG_AFP: Life Technologies and Expression Analysis (LTEA) Assay for Alpha-fetoprotein (AFP) gene using HepaRG (AID 2283472). To be noted: mRNA level, 48 h; actives raise or lower the signal. An outline of the steps:
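Differentiated human HepaRG cells exposed 48 h in serum-free induction medium, 8-point half-log series from 100 uM in 0.5% DMSO, duplicate. AFP mRNA by qRT-PCR, normalized to ACTB, GAPDH, POLR2A; bidirectional fit vs DMSO.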

Read-out in assay [17]: BCL2L11 (gene 10018)
Description: LTEA_HepaRG_BCL2L11: Life Technologies and Expression Analysis (LTEA) Assay for Bcl-2 (BCL2L11) gene using HepaRG (AID 2283473). To be noted: mRNA level, 48 h; actives raise or lower the signal. The method, boiled down:
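Human hepatic HepaRG cultures are treated 48 h with test chemicals (maximum 100 uM, 0.5% DMSO vehicle). Expression of BCL2L11 is measured by qRT-PCR against ACTB, GAPDH and POLR2A, with activity in either direction scored relative to vehicle.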

Read-out in assay [18]: Apolipoprotein A-V (APOA5) gene, APOA5 (gene 116519)
In words: LTEA_HepaRG_APOA5: Life Technologies and Expression Analysis (LTEA) Assay for Apolipoprotein A-V (APOA5) gene using HepaRG (AID 2283474). The conditions noted are these: mRNA level, 48 h; actives raise or lower the signal. The method, boiled down: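 Concentration-response of APOA5 expression in HepaRG: eight half-log doses to 100 uM, 48 h, qRT-PCR normalized to ACTB/GAPDH/POLR2A, bidirectional fitting with 0.5% DMSO as baseline.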

Assay [19] can be described thus: CEETOX_H295R_TESTO: CeeTox H295R High-throughput Steroidogenesis Assay for Testosterone (TESTO) (AID 2283457). The conditions noted are these: actives raise or lower the signal. The method, boiled down: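 Steroidogenesis in H295R cells following OECD 456 with minor changes; 48 h exposure. Medium testosterone by HPLC-MS/MS, DMSO as baseline, with MTT viability run in parallel.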

This is an account of results in PubChem BioAssay (EPA / NIEHS).

Molecules are shown by their SMILES. Active and inactive are the calls of the source. The calls were made as follows: active = hit-call score of the fitted dose curve at least 0.9, where 1 is the maximum; inactive = score below 0.9.

Broad substrate specificity ATP-binding cassette transporter ABCG2 (Homo sapiens), sequence (Q9UNQ0 whole entry, looked up): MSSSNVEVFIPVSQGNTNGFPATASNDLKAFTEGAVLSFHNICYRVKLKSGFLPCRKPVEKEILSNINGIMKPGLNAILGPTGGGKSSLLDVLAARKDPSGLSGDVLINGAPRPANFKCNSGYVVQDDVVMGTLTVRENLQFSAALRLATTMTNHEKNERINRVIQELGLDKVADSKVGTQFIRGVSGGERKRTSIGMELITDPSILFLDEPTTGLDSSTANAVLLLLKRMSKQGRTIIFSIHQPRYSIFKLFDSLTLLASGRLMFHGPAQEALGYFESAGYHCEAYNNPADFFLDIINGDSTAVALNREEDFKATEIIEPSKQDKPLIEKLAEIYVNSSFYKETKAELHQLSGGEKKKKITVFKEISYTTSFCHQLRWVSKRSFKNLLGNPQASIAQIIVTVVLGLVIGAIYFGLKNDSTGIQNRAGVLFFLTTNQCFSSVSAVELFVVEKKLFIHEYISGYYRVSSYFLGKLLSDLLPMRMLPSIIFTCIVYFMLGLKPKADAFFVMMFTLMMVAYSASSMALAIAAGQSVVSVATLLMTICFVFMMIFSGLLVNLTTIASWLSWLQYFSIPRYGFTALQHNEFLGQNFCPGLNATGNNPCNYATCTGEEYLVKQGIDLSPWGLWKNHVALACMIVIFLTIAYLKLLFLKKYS

Regarding `c1ccc(-c2ccccc2)cc1`, the compound was called inactive in assay [1], in assay [2], in [3], in assay [4], in assay [5] and in [6]. For the same compound, the call in assay [7], in [8], in assay [9], in assay [10], in assay [11] and in [12] was inactive. Besides, the compound was classed as inactive in assay [13], in [14], in assay [15], in assay [16], in assay [17] and in [18].
Usually AC50 stands for the concentration giving half of the maximal activity seen. For the compound `NS(=O)(=O)C(F)(F)C(F)(F)C(F)(F)C(F)(F)C(F)(F)C(F)(F)C(F)(F)C(F)(F)F`, the AC50 in assay [1] is 7.67 µM (active); in [2], 24.9 µM (active); in assay [3], 29.1 µM (active); in assay [4], 9.25 µM (active); in assay [5], 20.9 µM (active); in assay [6], 12.5 µM (active). The AC50 is 7.12 µM (active) in assay [7]; 10.1 µM (active) in assay [8]; 3.42 µM (active) in [9]; 16.4 µM (active) in assay [10]; 14.9 µM (active) in assay [11]; 17.6 µM (active) in assay [13]. Moreover, the AC50 in assay [16] was 11.4 µM (active); in assay [17], 4.05 µM (active); in assay [18] it was 10 µM (active). Moreover, the call in assay [19], in assay [12] and in assay [14] was inactive.
